According to PubChem BioAssay (NCI):
Compounds without any hit were thinned out: in the full panel of roughly 79,000, 15% have a hit. Active and inactive are the calls of the source. No stated cut-off is given here; in the data, active means growth inhibition above about 70%; inactive means the rest.

Key:
[1] = NCI Yeast Anticancer Drug Screen. Data for the mec2-1 strain (AID 157); settings: S. cerevisiae mec2-1 strain, stronger effect = higher value
Summary of the method: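 Compounds were applied to mec2-1 yeast cells. Their growth was then compared with that of vehicle-treated cultures to give growth inhibition.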

[2] = NCI Yeast Anticancer Drug Screen. Data for the rad14 strain (AID 159);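 further: 0% = growth of vehicle-treated control cultures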; settings: S. cerevisiae rad14 strain growth inhibition, stronger effect = higher value
Summary of the method: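 A mutant yeast strain defective in DNA damage repair is treated with compound; inhibition of its growth is scored against untreated, vehicle-exposed cultures.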

[3] = NCI Yeast Anticancer Drug Screen. Data for the sgs1 mgt1 strain (AID 161);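 further: 0% = growth of cultures given vehicle only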; settings: S. cerevisiae sgs1 mgt1 strain, stronger effect = higher value
Summary of the method: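 Growth of a repair-deficient yeast mutant was monitored after compound treatment and expressed as inhibition relative to vehicle-treated cultures.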

[4] = NCI Yeast Anticancer Drug Screen. Data for the CLN2oe strain (AID 163);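 further: 0% = growth of vehicle-only control cultures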; settings: S. cerevisiae CLN2oe strain, stronger effect = higher value
Summary of the method: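 Cells of an engineered yeast line with disturbed cell-cycle regulation are treated with compound. Inhibition of growth is then calculated relative to the vehicle-treated reference.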

[5] = NCI Yeast Anticancer Drug Screen. Data for the cln2 rad14 strain (AID 165);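 further: 0% = growth equal to vehicle treated cultures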; settings: S. cerevisiae cln2 rad14 strain, stronger effect = higher value
Summary of the method: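 Strain: cln2 rad14 yeast, altered in cell cycle control and DNA damage repair. Read-out: growth inhibition vs vehicle.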

[6] = NCI Yeast Anticancer Drug Screen. Data for the bub3 strain (AID 167); settings: S. cerevisiae bub3 mutant strain, stronger effect = higher value
Summary of the method: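 Steps: expose the mutant yeast strain to compound; grow alongside vehicle-treated cultures; measure growth; express inhibition against the vehicle cultures.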

[7] = NCI Yeast Anticancer Drug Screen. Data for the wt2 strain (AID 169);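 further: 0% = growth of vehicle-treated yeast cultures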; settings: S. cerevisiae wt2 strain growth inhibition, stronger effect = higher value
Summary of the method: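 Growth of compound-treated yeast is measured and expressed as inhibition relative to vehicle-only controls.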

[8] = NCI Yeast Anticancer Drug Screen. Data for the mlh1 strain (AID 171);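 further: 0% = growth of vehicle-treated control cultures of the same strain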; settings: S. cerevisiae mlh1 strain growth inhibition, stronger effect = higher value
Summary of the method: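 Test agents were incubated with yeast bearing a defined DNA damage repair or cell cycle control alteration; values are growth inhibition normalised to vehicle-treated cultures.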

[9] = NCI Yeast Anticancer Drug Screen. Data for the sgs1 strain (AID 173);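 further: 0% = growth of vehicle-only control cultures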; settings: S. cerevisiae sgs1 mutant, stronger effect = higher value
Summary of the method: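 Strain with an altered DNA repair or cell cycle pathway exposed to compound. Growth then measured. Value = inhibition versus vehicle control.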

[10] = NCI Yeast Anticancer Drug Screen. Data for the mlh1 rad18 strain (AID 175); settings: S. cerevisiae mlh1 rad18 strain growth inhibition, stronger effect = higher value
Summary of the method: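 A repair-deficient yeast strain is exposed to test compound, and growth is scored relative to vehicle-treated controls.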

[11] = NCI Yeast Anticancer Drug Screen. Data for the rad18 strain (AID 177); settings: S. cerevisiae rad18 mutant growth inhibition, stronger effect = higher value
Summary of the method: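 DNA-repair-defective yeast; compound treatment; growth inhibition scored against vehicle.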

[12] = NCI Yeast Anticancer Drug Screen. Data for the rad52 strain (AID 147);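 further: 0% = growth of vehicle-treated control cultures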; settings: S. cerevisiae rad52 mutant growth inhibition, stronger effect = higher value
Summary of the method: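 Growth of repair-deficient yeast cells was compared between compound-treated and vehicle-treated cultures to give percent inhibition.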

[13] = NCI Yeast Anticancer Drug Screen. Data for the rad50EPP+ strain (AID 151);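 further: 0% = growth of vehicle-treated control cultures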; settings: S. cerevisiae rad50 mutant strain, stronger effect = higher value
Summary of the method: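 Measured: growth inhibition of rad50EPP+ yeast. Reference: vehicle-treated controls. Screen uses strains with defined genetic alterations in DNA damage repair or cell cycle control.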

[14] = NCI Yeast Anticancer Drug Screen. Data for the mgt1 strain (AID 153); settings: S. cerevisiae mgt1 mutant growth inhibition, stronger effect = higher value
Summary of the method: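 Compounds were applied to mgt1 mutant yeast, and growth was then compared against vehicle-treated control cultures to give percent inhibition.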

[15] = NCI Yeast Anticancer Drug Screen. Data for the rad50 strain (AID 155);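 further: 0% = growth of vehicle-only cultures of the same strain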; settings: S. cerevisiae rad50 strain growth inhibition, stronger effect = higher value
Summary of the method: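 Inhibition values express reduced yeast growth in compound-treated cultures relative to vehicle-treated controls.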

[16] = at 5.0 µM (retest, dose inferred, filed as 0.5)
[17] = at 50.0 µM (retest, dose inferred, filed as 5.0)

Measured: growth inhibition

C=C1CCC(O)C/C1=C/C=C1\CCCC2(C)C1CCC2C(C)CCCC(C)C (stereo not drawn)
inactive: [1]; at 100.0 µM -15% | [2]; at 1.2 µM -14% | [2]; at 3.7 µM -27% | [2]; at 11.0 µM -23% | [2]; at 33.0 µM -23% | [2]; at 100.0 µM 38% | [3]; [16] 6% | [3]; [17] 57% | [3]; at 50.0 µM 54.9% | [4]; at 1.2 µM -11% | [4]; at 3.7 µM 8% | [4]; at 11.0 µM 2% | [4]; at 33.0 µM 6% | [4]; at 100.0 µM 39% | [5]; [16] 9% | [5]; [17] 19% | [5]; at 50.0 µM 4.95% | [6]; at 1.2 µM -25% | [6]; at 3.7 µM -23% | [6]; [16] 9% | [6]; at 11.0 µM -27% | [6]; at 33.0 µM -13% | [6]; [17] 69% | [6]; at 50.0 µM 24.1% | [6]; at 100.0 µM 7% | [7]; at 1.2 µM -8% | [7]; at 3.7 µM -14% | [7]; at 11.0 µM -18% | [7]; at 33.0 µM -27% | [7]; at 100.0 µM 22% | [8]; at 1.2 µM -24% | [8]; at 3.7 µM -26% | [8]; at 11.0 µM -26% | [8]; at 33.0 µM -5% | [8]; at 100.0 µM 18% | [9]; at 1.2 µM -23% | [9]; at 3.7 µM -6% | [9]; at 11.0 µM -25% | [9]; at 33.0 µM -13% | [9]; at 100.0 µM 35% | [10]; [16] 11% | [11]; at 1.2 µM -10% | [11]; at 3.7 µM -6% | [11]; at 11.0 µM -8% | [11]; at 33.0 µM 13% | [11]; at 100.0 µM 34%
active: [10]; [17] 93% | [10]; at 50.0 µM 82.9%

CCc1ccc2c(c1)N(CC(C)CN(C)C)c1ccccc1S2 (stereo not drawn)
active: [13]; at 100.0 µM 87% | [14]; at 100.0 µM 76% | [15]; at 100.0 µM 82% | [2]; at 100.0 µM 96% | [6]; at 50.0 µM 74% | [6]; at 100.0 µM 74% | [7]; at 100.0 µM 78% | [9]; at 100.0 µM 93% | [11]; at 100.0 µM 85%
inactive: [12]; at 1.2 µM -5% | [12]; at 3.7 µM -8% | [12]; at 11.0 µM -9% | [12]; at 33.0 µM -1% | [12]; at 100.0 µM 69% | [13]; at 1.2 µM -12% | [13]; at 3.7 µM -15% | [13]; at 11.0 µM -23% | [13]; at 33.0 µM -31% | [14]; at 1.2 µM -3% | [14]; at 3.7 µM -4% | [14]; at 11.0 µM -6% | [14]; at 33.0 µM 0% | [15]; at 1.2 µM -4% | [15]; at 3.7 µM -9% | [15]; [16] 2% | [15]; at 11.0 µM -1% | [15]; at 33.0 µM 4% | [15]; [17] 37% | [15]; at 50.0 µM 52.1% | [1]; at 1.2 µM -6% | [1]; at 3.7 µM -8% | [1]; [16] -7% | [1]; at 11.0 µM -12% | [1]; at 33.0 µM -4% | [1]; [17] -27% | [1]; at 50.0 µM -12.1% | [1]; at 100.0 µM 58% | [2]; at 1.2 µM -2% | [2]; at 3.7 µM -4% | [2]; at 11.0 µM -1% | [2]; at 33.0 µM 23% | [3]; [16] -12% | [3]; [17] 23% | [3]; at 50.0 µM 24.3% | [4]; at 1.2 µM -9% | [4]; at 3.7 µM -4% | [4]; at 11.0 µM -10% | [4]; at 33.0 µM 3% | [4]; at 100.0 µM 58% | [5]; [16] -24% | [5]; [17] 21% | [5]; at 50.0 µM 65% | [6]; at 1.2 µM -3% | [6]; at 3.7 µM 3% | [6]; [16] 2% | [6]; at 11.0 µM 18% | [6]; at 33.0 µM 48% | [6]; [17] 32% | [7]; at 1.2 µM -4% | [7]; at 3.7 µM -4% | [7]; at 11.0 µM -6% | [7]; at 33.0 µM 3% | [8]; at 1.2 µM -2% | [8]; at 3.7 µM -3% | [8]; at 11.0 µM -5% | [8]; at 33.0 µM -23% | [8]; at 100.0 µM 62% | [9]; at 1.2 µM -4% | [9]; at 3.7 µM -5% | [9]; at 11.0 µM -4% | [9]; at 33.0 µM 16% | [11]; at 1.2 µM -12% | [11]; at 3.7 µM -10% | [11]; at 11.0 µM -8% | [11]; at 33.0 µM 2%
